# Experimental data published in PubChem BioAssay AID1347073 (National Center for Advancing Translational Sciences (NCATS), 2019).
# Out of some 45,000 compounds screened, about 200 (0.44%) were called active. About 7% were inconclusive and are not listed. Shown is part of a subset that was picked to be rich in actives. Values without a mark were called inactive. Calls follow the shape of the dose curve; as a rule, active = well fitted activation curve with a large enough effect; inconclusive = small, poorly fitted or top-dose-only effect; inactive = no such curve, though single readings can be large or run the other way.
# Test: qHTS of TDP-43 Inhibitors: NCGC Sytravon Library Screen; also: nearly all actives have a fitted effect of over 55% in size; as to growth rescue (activation): 0% is about no effect
# Details: yeast TDP-43 toxicity rescue, BacTiter-Glo growth, 24 h; series mostly up to 46.1 µM; growth rescue (activation): at the top concentration
# Excerpt: The goal of this project is to identify new chemical probes capable of reversing the toxicity associated with TDP-43 which is associated with frontotemporal lobar degeneration and amyotrophic lateral sclerosis. These compounds will provide a complementary approach to deciphering the tangled mechanisms of toxicity and protection that we have uncovered through genome-wide genetic screens and are beginning to uncover in a large-scale proteomics analysis with mass spectroscopy. To this end, a miniaturized assay was developed to be screened against the Molecular Libraries Small Molecule Repository (MLSMR) to discover TDP-43 inhibitors. Please note that in the set-up this yeast-based assay compounds that inhibit as TDP-43, have a read-out as activators. NIH Chemical Genomics Center [NCGC] NIH Molecular Libraries Probe Centers Network [MLPCN] Assay Submitter (PI): Susan Lindquist, Whitehead Institute/MIT MLPCN Grant: R21 NS060957
# Dispense 2.5 microL yeast galactose medium per 1536-well plate, pin compound, dispense 2.5 microL TDP-43 expressing yeast in galactose medium at OD600=0.02 (pregrown in raffinose medium to mid-log phase) per well, incubate for 24 hr at 30 deg C, and cell growth will be measured using 5 microL of Bactiter/Glo reagent to entire plate and read using Luminescence Protocol in ViewLux.
# Potency is read from the fitted curve at half-maximal effect.
SMILES,growth rescue (activation),Potency
COCCCNC(=S)N1CCCC(c2nc3cc(C)c(C)cc3[nH]2)C1 (configuration not stated),8.91%,
COCCNC(=O)CSc1nc2sccc2c(=O)n1-c1ccccc1,1.63%,
CC1CN(C(=S)SCC(=O)c2ccccc2)CC(C)O1 (configuration not stated),20.5%,
CC(C)c1nc2sc3c(c2c(=O)n1N)CC(C)(C)OC3,20.6%,
CC(C)(C)c1nnc2sc(SCC(O)=C(C#N)c3nc4ccccc4[nH]3)nn2c1=O,2.04%,
Cc1cccc(NC(=O)c2nc(S(=O)(=O)Cc3ccccc3)ncc2Cl)c1,,12.6 µM (active)
c1cc(-c2ccc3[nH]ccc3c2)n2ccnc2c1,-5.58%,
COc1cccc(CC2(CO)CCN(Cc3cnc(-c4cccc(C)c4)nc3)CC2)c1,8.67%,
CCN(CC(=O)NC(C)C)C(=O)c1cc(S(=O)(=O)N2CCCCC2)ccc1N1CCCCC1,5.21%,
O=C(CCc1c[nH]c2ccccc12)NCCOc1ccccc1,-0.599%,
CCOC(=O)c1oc2c(CN3CCN(CCO)CC3)c(O)c(CC)cc2c(=O)c1-c1nc2ccccc2s1,-2.19%,
Oc1ccccc1C=NC1CCCCC1N=Cc1ccccc1O (configuration not stated),1.52%,
O=C(O)c1ccccc1CSc1nc2ccccc2s1,,11.2 µM (active)
COc1ccc(N(C)S(=O)(=O)c2cccc3nsnc23)cc1,21.5%,
O=[N+]([O-])c1ccc(N2CCN(c3ccc(O)cc3)CC2)c(Cl)c1,,12.6 µM (active)
Cc1cc(C)cc(NC(=O)CSc2ccccc2)c1,13.4%,
CC1(C(=O)NS(=O)(=O)c2ccc(Cl)cc2)CCN1C(=O)CC1CCCC1 (configuration not stated),5.06%,
CCOC(=O)C1CCN(c2ccc(C(=O)O)cc2[N+](=O)[O-])CC1,18.7%,
CC(C(=O)O)n1cnc2sc3c(c2c1=O)CCCC3 (configuration not stated),3.86%,
Cc1nc2c(OCc3cccc(Cl)c3)cccn2c1N(C)CC1CC1,7.14%,
COc1ccc(OCC(=O)NNC(=O)c2cccc(C)c2)cc1,5.1%,
COc1ccc(CNc2ncnc3ccccc23)cc1,-6.94%,
CCOc1cc(NC(=O)CCl)c(OCC)cc1NC(C)=O,-3.67%,

SMILES,growth rescue (activation),Potency
COc1ccc(CCNC2=CC(=O)CC(C)(C)C2)cc1,-5.94%,
COc1cccc(CC(=O)Nc2nc(-c3ccc(OC)c(OC)c3)cs2)c1,14.4%,
COc1ccc(-c2nc(N)sc2C2(O)C(=O)Nc3c(Br)cc(F)cc32)cc1OC (configuration not stated),19.9%,
CCCCNC(=O)N(O)C1N(/N=C/c2ccccc2O)C(=S)SC1(C)C (configuration not stated),13.7%,
Cc1ccc(C)c(S(=O)(=O)N2CCN(c3ncnc4sccc34)CC2)c1,,11.2 µM (active)
O=C(NCc1cccnc1)c1cc(C2CCCN(C(=O)CCCc3ccccc3)C2)on1 (configuration not stated),2.36%,
CN(Cc1nc2ccccc2s1)C(=O)c1ccc(F)cc1,0.189%,
COc1cccc(CC(=O)OCC(=O)NCc2ccc3c(c2)OCO3)c1,-6.63%,
O=C(NC1CC1)C(Cc1ccccc1)NS(=O)(=O)c1ccccc1F (configuration not stated),5.63%,
CC(C)(C)c1ccc(CN2C(=O)c3ccccc3S2(=O)=O)cc1,-10.6%,
O=C(c1cnccn1)N1CCN(S(=O)(=O)c2cccc(Cl)c2)CC1,12.7%,
CCN(CC(=O)Nc1ccccc1C(=O)NC1CC1)Cc1cccs1,14.9%,
O=C(NCCCN1CCOCC1)c1cc(-c2cccc(O)c2)on1,-3.23%,
CCc1ccc(N2CC(C(=O)Nc3ccc(S(=O)(=O)Nc4nccs4)cc3)CC2=O)cc1 (configuration not stated),3.52%,
Cc1ccc([N+](=O)[O-])cc1S(=O)(=O)N1CCCN(C)CC1,10.7%,
Cn1cc(CN2CCCCC2c2ccccn2)c(-c2ccc3c(c2)OCCO3)n1 (configuration not stated),-18.4%,
CCn1c(CSc2nc(C)cc(C)n2)nnc1SCC(N)=O,2.73%,
O=C(C1CCN(S(=O)(=O)c2ccc(Br)s2)CC1)N1CCN(C2CCCCC2)CC1,9.07%,
COc1ccc(CNC(=O)CN2C(=O)c3ccccc3S2(=O)=O)cc1,-1.25%,
O=C(c1cccs1)N(Cc1cc2ccccc2[nH]c1=O)CC1CCCO1 (configuration not stated),-0.588%,
COc1ccccc1N(CC(=O)Nc1ccc(C)cc1Cl)S(=O)(=O)c1cccs1,3.97%,
Cc1noc(/C=C/c2ccco2)c1S(=O)(=O)N1CCC(C(=O)Nc2ccc(Cl)cn2)CC1,3.65%,
COc1ccc(S(=O)(=O)N2CCOCC2)cc1NC(=O)CSc1nnc(NC2CC2)s1,8.11%,

SMILES,growth rescue (activation),Potency
O=C(COC(=O)c1ccc([N+](=O)[O-])o1)NC12CC3CC(CC(C3)C1)C2,9.8%,
COc1ccc(NC(=O)N2CCCC(C(=O)Nc3ccccc3OC)C2)cc1 (configuration not stated),18.1%,
CC(C)c1ccc(N(C(=O)c2ccco2)C(C(=O)NC2CCCC2)c2cccnc2)cc1 (configuration not stated),13.8%,
COc1ccc(CN(C)Cc2nc3cc(OC)c(OC)cc3c(=O)[nH]2)c(OC)c1,5.3%,
O=C(CCn1nnc2ccccc2c1=O)N[C@@H](Cc1c[nH]c2ccccc12)C(=O)O,-8.31%,
O=C(C(Cl)Cl)N1CCN(c2ccccn2)CC1,7.4%,
CC(NC(=O)COC(=O)c1cc(=O)[nH]c2ccccc12)c1ccccc1 (configuration not stated),-3.18%,
O=C(Nc1ccc(F)cc1)N1CCN(c2ccc(F)cc2)CC1,-2.13%,
Cc1ccc(NC(=O)CSc2nnc(CNC(=O)c3ccccc3F)o2)cc1,-1.92%,
CN(CCc1ccccn1)C(=O)CCC1CCCN(Cc2ccccc2OC(F)F)C1 (configuration not stated),1.51%,
O=C(O)c1ccc(/C=N/NC(=O)c2ccc(Br)cc2)cc1,8.15%,
COc1ccc(NC(=O)NC(C)c2c(-n3cccc3)sc(C)c2C)cc1OC (configuration not stated),1.24%,
Cc1ccc(SCC(=O)NNC(=O)c2ccc(S(C)(=O)=O)cc2)cc1,-21.6%,
Cc1ccc(NC(=O)c2ccc(Cl)nc2)cc1S(=O)(=O)N1CCOCC1,1.92%,
CC(C)(C)SCCNC(=O)c1cccc([N+](=O)[O-])c1,3.85%,
CC1(C(=O)Nc2cccc3cccnc23)CCN1C(=O)CCC1CCCC1 (configuration not stated),23.9%,
O=C(N/N=C/c1ccc([N+](=O)[O-])cc1)C(=O)N1CCCC1,10.7%,
CCCC(=O)Nc1ccc2c(c1)nc(CCNC(=O)c1ccco1)n2C,-7.12%,
COc1ccc(C(C(=O)NC2CCCC2)N(CCCO)C(=O)Cn2nnc(-c3ccc(C)o3)n2)cc1 (configuration not stated),-3.96%,
Cc1ccc(C)c(NC(=O)CN(C)C(=O)COc2ccc3ccccc3c2)c1,-0.898%,
CSc1ccc(C(=O)C2CCCN(C(=O)c3ccc(C)nc3)C2)cc1 (configuration not stated),7.96%,
